Assay results published in PubChem BioAssay (NCATS).
Records with an inconclusive call do not appear. The source made the active and inactive calls. Calls come from the whole dose curve; as a rule, active = well fitted cell-killing curve with a large enough effect; inconclusive = small, poorly fitted or top-dose-only effect, or effect the other way; inactive = no such curve, though single readings can be large or run the other way.

Key:
[1] = Quantitative High-Throughput drug screen in 47 multiple myeloma cell lines against the NCATS MIPE library collection: U266_ATCC cell viability assay (AID 1919864); note: nearly all actives have a fitted effect of over 35% in size
Method in brief: (§1)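 Plated at 500 cells per well, myeloma lines received MIPE 4.0 compounds by pin tool. Following 48 h culture at 37 °C, CellTiter-Glo luminescence gave viability relative to DMSO and media-only controls.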

[2] = Quantitative High-Throughput drug screen in 47 multiple myeloma cell lines against the NCATS MIPE library collection: XG6_PLB cell viability assay (AID 1919865); note: nearly all actives have a fitted effect of over 40% in size
Method in brief: as §1

[3] = Quantitative High-Throughput drug screen in 47 multiple myeloma cell lines against the NCATS MIPE library collection: RPMI8226_ATCC cell viability assay (AID 1919871); note: nearly all actives have a fitted effect of over 30% in size
Method in brief: as §1

[4] = Quantitative High-Throughput drug screen in 47 multiple myeloma cell lines against the NCATS MIPE library collection: OPM2_DSMZ cell viability assay (AID 1919872); note: nearly all actives have a fitted effect of over 30% in size
Method in brief: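 Viability readout: CellTiter-Glo luminescence following 5 min room-temperature incubation with reagent. Prior exposure: 48 h, 37C, humidified 5% CO2, 500 cells per well.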

[5] = Quantitative High-Throughput drug screen in 47 multiple myeloma cell lines against the NCATS MIPE library collection: KMS11_JCRBsus cell viability assay (AID 1919873); note: nearly all actives have a fitted effect of over 50% in size
Method in brief: as §1

[6] = Quantitative High-Throughput drug screen in 47 multiple myeloma cell lines against the NCATS MIPE library collection: KMS28BM_JCRB cell viability assay (AID 1919874); note: nearly all actives have a fitted effect of over 35% in size
Method in brief: as §1

[7] = Quantitative High-Throughput drug screen in 47 multiple myeloma cell lines against the NCATS MIPE library collection: XG1_PLB cell viability assay (AID 1919866); note: nearly all actives have a fitted effect of over 35% in size
Method in brief: as §1

[8] = Quantitative High-Throughput drug screen in 47 multiple myeloma cell lines against the NCATS MIPE library collection: PCM6_Riken cell viability assay (AID 1919870); note: nearly all actives have a fitted effect of over 30% in size
Method in brief: as §1

[9] = Quantitative High-Throughput drug screen in 47 multiple myeloma cell lines against the NCATS MIPE library collection: VP6_DJ cell viability assay (AID 1919867); note: nearly all actives have a fitted effect of over 40% in size
Method in brief: as §1

[10] = Quantitative High-Throughput drug screen in 47 multiple myeloma cell lines against the NCATS MIPE library collection: PE2_PLB cell viability assay (AID 1919869); note: nearly all actives have a fitted effect of over 35% in size
Method in brief: as §1

[11] = Quantitative High-Throughput drug screen in 47 multiple myeloma cell lines against the NCATS MIPE library collection: UTMC2_PLB cell viability assay (AID 1919868); note: nearly all actives have a fitted effect of over 55% in size
Method in brief: as §1

Measured: Potency
Potency is the fitted concentration of half-maximal effect.

C=C(c1ccc(C(=O)O)cc1)c1cc2c(cc1C)C(C)(C)CCC2(C)C
inactive: [1] | [2] | [3] | [4] | [5] | [6]

c1cnc2cc3c(cc2n1)C1CNCC3C1
inactive: [1] | [7] | [8] | [4] | [5] | [6]

O=c1ccc2ccc(O)c(O)c2o1
active: [1] 9.35 µM | [7] 4.18 µM | [9] 11.8 µM | [10] 13.2 µM
inactive: [3] | [4] | [5] | [6]

CNC[C@H](O)c1ccc(O)c(O)c1
inactive: [2]
active: [1] 38.2 µM | [3] 42.9 µM | [4] 13.6 µM | [5] 19.1 µM | [6] 21.5 µM

CC1(C)NC(=O)N(c2ccc([N+](=O)[O-])c(C(F)(F)F)c2)C1=O
inactive: [1] | [2] | [9] | [6]

Oc1ccc(OCc2ccccc2)cc1
not listed: [2] | [3] | [8]
inactive: all other assays above

Cc1cccc(-c2[nH]ncc2-c2ccc3ncccc3n2)n1
inactive: [1] | [2] | [9] | [3] | [4]

COc1c2occc2cc2ccc(=O)oc12
inactive: [1] | [2] | [10] | [4]

Cc1cc(Cl)ccc1OCCCC(=O)NO
active: [1] 14.8 µM | [2] 1.05 µM | [9] 3.72 µM | [11] 9.35 µM
inactive: [3] | [4]

COc1cc(OC)c(C(=O)CCCN2CCCC2)c(OC)c1
inactive: [1] | [2] | [4] | [5]

Cc1nccn1CC1CCc2c(c3ccccc3n2C)C1=O (centres undefined)
inactive: [9] | [10] | [8] | [3] | [4]
active: [1] 23.5 µM | [6] 2.64 µM

CN(C)C(=O)COC(=O)Cc1ccc(OC(=O)c2ccc(N=C(N)N)cc2)cc1
inactive: [9] | [3] | [4] | [5]
active: [1] 26.4 µM | [2] 5.26 µM | [10] 5.26 µM

N=C(N)c1ccc2cc(OC(=O)c3ccc(N=C(N)N)cc3)ccc2c1
active: [9] 5.26 µM | [10] 10.5 µM | [4] 10.5 µM | [6] 5.9 µM
inactive: [2] | [7] | [8]

CCCCc1ccc2nc(NC(=O)OC)[nH]c2c1
active: [1] 0.743 µM | [9] 0.0047 µM | [8] 0.0935 µM | [3] 0.418 µM | [4] 0.0166 µM | [5] 0.0033 µM

O=C(OC1C[C@H]2CC[C@@H](C1)[N+]21CCCC1)C(O)(c1ccccc1)c1ccccc1 (some centres undefined)
not listed: [1] | [9] | [10]
inactive: all other assays above

Cc1nc2n(c(=O)c1CCN1CCC(c3noc4cc(F)ccc34)CC1)CCCC2
active: [9] 7.43 µM
not listed: [1] | [11]
inactive: all other assays above

Clc1ccc(C(Cn2ccnc2)OCc2ccsc2Cl)c(Cl)c1 (centres undefined)
active: [2] 20.9 µM | [7] 23.5 µM | [8] 16.6 µM | [5] 13.2 µM

O=C(O)c1cn(-c2ccc(F)cc2)c2cc(N3CCNCC3)c(F)cc2c1=O
not listed: [1] | [9]
inactive: all other assays above

Nc1ncn([C@H]2C[C@H](O)[C@@H](CO)O2)c(=O)n1
inactive: [9] | [3] | [4] | [6]
active: [2] 0.833 µM | [7] 0.264 µM | [5] 0.59 µM

Nc1nc(OCc2ccccc2)c2[nH]cnc2n1
inactive: [3] | [4] | [5] | [6]
active: [2] 16.6 µM | [7] 13.2 µM | [9] 7.43 µM

CCOC(=O)C(C)Oc1cccc2c(=O)n(CC(=O)Nc3ccc4c(c3)OCCO4)ccc12 (centres undefined)
inactive: [2] | [7] | [8] | [3] | [5] | [6]

COc1cc2nc(N3CCN(C(=O)C4CCCO4)CC3)nc(N)c2cc1OC (centres undefined)
inactive: [1] | [10] | [3] | [4]

S=c1nc[nH]c2nc[nH]c12
active: [2] 2.35 µM | [7] 1.66 µM | [9] 5.26 µM | [11] 14.8 µM | [10] 4.18 µM | [8] 5.9 µM | [6] 1.18 µM

Cc1nc(-c2ccc(OCC(C)C)c(C#N)c2)sc1C(=O)O
not listed: [2] | [7] | [9] | [10]
inactive: all other assays above

CC(C)[C@H](N)C(=O)OCCOCn1cnc2c(=O)[nH]c(N)nc21
inactive: [1] | [10] | [8] | [3] | [4]

Cc1cccc(C)c1OCC(=O)N[C@@H](Cc1ccccc1)[C@@H](O)C[C@H](Cc1ccccc1)NC(=O)[C@H](C(C)C)N1CCCNC1=O
active: [5] 20.9 µM
inactive: [1]
